Test results published in PubChem BioAssay (NCI).
About 83,000 compounds went through this panel and 20% of them were active in at least one assay; those are over-represented in the sample as a whole.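 Negative percent growth values reflect cell death: -40 means 40% of the cells present at the start died, and -100 means all died.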 Values without a mark were called inactive. Calls of active or inactive are those of the source. Rule for the calls: active = growth percent below 10; inactive = the rest.

tested on: MDA-MB-468 breast; assay: NCI-60 one-dose screen, 48 h (100 = growth as untreated, 0 = no growth, -100 = all killed); details: 10 µM unless noted

Row | SMILES | growth
1 | C=CCSc1ccc2c(c1)C(N1CCNCC1)=Nc1ccccc1O2 | 27.8% [8.25 µM]
2 | CC(C)(C)CC(C)(C)c1ccc(OCCSC(=N)N)cc1 | -23.9% (active)
3 | CN1C(=O)C(=Cc2cn(Cc3ccccc3)c3ccc(Br)cc23)C(=O)N(C)C1=O | -49.4% (active)
4 | O=C1c2cccc3cccc(c23)C(=O)N1Nc1nc(N2CCOCC2)nc(N2CCN(c3ccccc3)CC2)n1 | -15.8% (active)
5 | O=c1oc2ccc(-c3ccc(F)cc3F)cc2c(=O)n1-c1ccc(F)c(F)c1 | -10.8% (active)
6 | CNC(=O)c1cc(Oc2cccc3nc(Nc4ccc(Oc5ccccc5)cc4)ccc23)ccn1 | 63.7%
7 | CC1(c2ccc(Cl)cc2)OC(=O)CC(=O)O1 | 109%
8 | O=C(N/N=C/c1ccccc1O)c1ccncc1 | 61%
9 | CCCCCCN=C(N)CCCCCCCCCCC(N)=NCCCCCC | -8.12% (active)
10 | C=CCn1c(SCC(=O)Nc2ccc(C(=O)/C=C/c3ccc(Cl)cc3)cc2)nnc1-c1ccc(Br)cc1 | 79.1%
11 | COCCn1cc(-c2csc(-c3cn(C)c4ccc(F)cc34)n2)c2cccnc21 | 21.3%
12 | Cc1cn(C2CC(F)C(CO)O2)c(=O)[nH]c1=O (stereo not given) | 90.7%
13 | CC/C=C/[C@@H]1C=C[C@@H]2CCC[C@H]2[C@@H]1CC[C@H](O)[C@H](C)N | -76.6% (active)
14 | CCn1c(-c2cc3c([nH]c4ccccc43)c(-c3cccc(O)c3)n2)n[nH]c1=S | 16.1%
15 | CCCN1C=C/C(=C\C(=O)n2ccc3ccccc32)c2ccccc21 | 7.36% (active)
16 | CCOC(=O)C(O)C(O)C(=O)OCC (stereo not given) | 102%
17 | C#CC(=O)N(c1ccc(OC)cc1OC)C(C(=O)NCC(=O)OCC)c1cccs1 (stereo not given) | 20.2%
18 | COc1ccc(NC(=O)c2ccc(Cl)cc2Cl)cc1 | 96.5%
19 | Cn1nc(C(F)(F)F)cc1-c1cc(Cl)c(OCc2ccc(Cl)cc2)c(-c2ccc(Cl)c(C(F)(F)F)c2)c1O | -16.1% (active)
20 | O=C(CN1CCN(c2ccc(Cl)cc2)CC1)N1CCN(c2nnc(-c3ccccc3)c(-c3ccccc3)n2)CC1 | 35.1%

Row | SMILES | growth
21 | O=c1[nH]c(=O)[nH]c(=S)[nH]1 | 95.8%
22 | c1n[nH]cc1-c1nc2ccc3[nH]ncc3c2c2c1CCCC2 | 15.2%
23 | COC(=O)C1(C)CCC[C@]2(C)[C@H]3C[C@H]4C(C(C)C)=C[C@]3(CC[C@@H]12)[C@H]1[C@@H]4[C@@H](OCC#CCN2CCOCC2)CC[C@@H]1OCC#CCN1CCOCC1 (stereo not given in full) | 80%
24 | CCN(CC)CCNC(=O)C(Cl)=C1C(Cl)=C(Cl)C(Cl)=C1Cl | 75.8%
25 | Nc1ccc(S(=O)(=O)c2ccc(Cl)cc2)cc1 | 91.7%
26 | CN(C)c1ccc(Nc2c3ccccc3nc3ccccc23)cc1 | -27.5% (active)
27 | CC(C)Cc1ccc(C(C)C(=O)NCc2ccc(Cn3c(=O)sn(-c4ccc(Cl)cc4)c3=O)cc2)cc1 (stereo not given) | 54.4%
28 | CC(=O)O[C@H]1CC[C@]2(C)[C@H]3CC=C4[C@@H]5CC(C)(C)CC[C@]5(C(=O)OCC(COC(=O)C(Cl)Cl)(COC(=O)C(Cl)Cl)NC(=O)C(Cl)Cl)CC[C@@]4(C)[C@]3(C)CC[C@H]2C1(C)C | 58.7%
29 | CCCCCCCCn1ccc2cc(NC(=O)CN3CCN(c4cc(C)nc(Cl)n4)CC3)ccc21 | 56.6%
30 | COCCOC(=O)NC(=O)Nc1ccc(C(=O)c2ccc(Cl)cc2)cc1 | -8.24% (active)
31 | COc1cccc(/C=N\Nc2ccc([N+](=O)[O-])cn2)c1O | 26.4%
32 | Cc1nc2cnc(N)c(C#Cc3cncc(C(=O)Nc4ccc(Cl)c(C(F)(F)F)c4)c3)c2nc1C | 72.6%
33 | Cc1nc(-c2ccccc2)cc2c(O)c(C(=O)N/N=C/Cc3ccccc3)[nH]c(=O)c12 | 111%
34 | CC1(C)CC[C@]2(C(N)=O)CC[C@]3(C)C(=CC[C@@H]4[C@@]5(C)C/C(=C/c6ccncc6)C(=O)C(C)(C)[C@@H]5CC[C@]43C)[C@@H]2C1 | -25.2% [100 µM] (active)
35 | COC(=O)c1cc(Cl)cc([N+](=O)[O-])c1O | 95.3%
36 | Cc1cc(Nc2ncnc3ccc(NC4=NC(C)(C)CO4)cc23)ccc1Oc1ccn2ncnc2c1 | -60.6% (active)
37 | N#C/C(=C\c1ccc(-c2cccc(C(F)(F)F)c2)o1)c1ccccc1 | 23.4%
38 | COc1ccc(/C=C(/C)c2ccc3ccc(OC)cc3[o+]2)c(O)c1 | 67.7%
39 | O=C(Nc1ccccc1)Nc1cccc(-n2cc(-c3ccncc3)c(-c3ccc(O)c(Cl)c3)n2)c1 | 54.8%
40 | CC1CC(C)(C)OB(OC(C)CC(C)(C)OB2OC(C)CC(C)(C)O2)O1 (stereo not given) | 105%
